Source: ChEMBL document CHEMBL4513216, “Probing the Open Global Health Chemical Diversity Library for Multistage-Active Starting Points for Next-Generation Antimalarials” (ACS Infect Dis, 2020)
About 2,700 (4%) of roughly 68,000 compounds showed an effect of 50% or more. Many of the other results were omitted from the sample, so strong results are more common in it than they were.

test system: Plasmodium berghei; assay: Screen against P. berghei liver stage (PbLuc), transformed with Luciferase, at 2uM; format: functional, HepG2; conditions: tested at 2 uM

Question: Which INHIBITION does the source give for `O=C1NCCCC[C@@H]1Nc1ccc(-c2nc(C3CC3)no2)cn1` here?
Answer: 8.75%

Question: `CCn1cc(CNCC(c2ccc(C)s2)N2CCOCC2)cn1` (centres undefined) was tested. Which INHIBITION did it give?
Answer: 8.33%

Question: For `c1cnc(-c2cnc(N3CCSCC3)nc2C2CC2)cn1`, which INHIBITION is on record?
Answer: -109.23%

Question: With `CC(CNC1CCN(Cc2ccncc2)CC1)c1ccc(F)cc1F` (centres undefined) as the compound, how does the INHIBITION read?
Answer: 26.99%

Question: How did the INHIBITION turn out when `COc1nc2ccn(CCc3scnc3C)c(=O)c2cc1C#N` was run?
Answer: 0.31%

Question: Which INHIBITION does the source give for `CN1CCN(Cc2cn3c(n2)CNCC3)CC1` here?
Answer: 33.11%

Question: Which INHIBITION does the source give for `CNC(=O)c1cccc(NCCOc2ccc(CC#N)cc2)c1C` here?
Answer: 34.46%

Question: For `CCc1ncc(CN2CCN(c3cc(NC4CC4)nc(N)n3)CC2)cn1`, which INHIBITION is on record?
Answer: -18.65%

Question: For `Cc1cc(C[S+]([O-])CC(=O)NCc2cccc(Cl)c2)no1` (centres undefined), which INHIBITION is on record?
Answer: -11.2%

Question: How did the INHIBITION turn out when `CCc1nc(N2CCN(c3ncccn3)CC2)c2cnn(C)c2n1` was run?
Answer: 51.48%

Question: `COCCN(C)C(C(=O)O)c1ccc2ccccc2c1` (centres undefined) was tested. Which INHIBITION did it give?
Answer: 10.75%

Question: For `Cn1cc(C2CCCN2C(=O)Cc2n[nH]c3ccccc23)cn1` (centres undefined), which INHIBITION is on record?
Answer: 63.95%

Question: How did the INHIBITION turn out when `O=C(Cc1ccc2c(c1)CCO2)N1CCCC(n2cccn2)C1` (centres undefined) was run?
Answer: 52.52%

Question: Which INHIBITION does the source give for `Cc1cc(NC(=O)CN2CCn3c(nnc3C3CC3)C2)on1` here?
Answer: 17.12%

Question: `O=C(NC[C@H]1OC[C@@H](NC(=O)c2ccccc2)[C@@H]1O)c1ccncc1` was tested. Which INHIBITION did it give?
Answer: 25.94%

Question: For `O=C1CC[C@H]2CN(Cc3cccnc3)CC[C@H]2N1CCc1c[nH]cn1`, which INHIBITION is on record?
Answer: 50.94%

Question: With `Cc1cc(N2CCC(Cc3cnccn3)C2)ncn1` (centres undefined) as the compound, how does the INHIBITION read?
Answer: -10.89%

Question: With `Cn1cc(C2COC3(CCN(C(=O)c4ccsc4)CC3)C2)cn1` (centres undefined) as the compound, how does the INHIBITION read?
Answer: -0.38%

Question: With `Cc1ccc(N2CCCC(N(C)c3ncnc4c3CCC4)C2)nn1` (centres undefined) as the compound, how does the INHIBITION read?
Answer: -28.33%

Question: Which INHIBITION does the source give for `CC(=O)N(Cc1noc(C)n1)C1CCN(Cc2ccccc2C#N)C1` (centres undefined) here?
Answer: -21.31%

Question: `Cc1noc(C)c1CNC1CCN(c2ccccc2OC(F)F)C1` (centres undefined) was tested. Which INHIBITION did it give?
Answer: -15.77%

Question: Which INHIBITION does the source give for `O=C(c1cccnc1)N1CCC(Oc2cccc(C(F)(F)F)c2)CC1` here?
Answer: 45.82%

Question: Which INHIBITION does the source give for `Cc1ccc(CN2CCOCC2)cc1NCc1ccsc1` here?
Answer: 52.85%

Question: With `Cn1cccc1C(=O)N1CCO[C@H]2[C@H](OCc3cccnc3)CC[C@@H]21` as the compound, how does the INHIBITION read?
Answer: 0.32%

Question: With `CCN(CC)C(=O)c1cc(Br)cc(S(=O)(=O)N2CCOCC2)c1F` as the compound, how does the INHIBITION read?
Answer: 0.48%

Question: `CCN(Cc1noc(C)n1)C(=O)CC1C(=O)NCCN1CC(C)(C)C` (centres undefined) was tested. Which INHIBITION did it give?
Answer: 55.84%

Question: How did the INHIBITION turn out when `COc1cc(C(=O)NC2COc3ccccc3C2)ccc1OCC(N)=O` (centres undefined) was run?
Answer: -3.62%

Question: How did the INHIBITION turn out when `Cc1ccccc1C1CCCN1Cc1nc2c(cnn2C)c(=O)[nH]1` (centres undefined) was run?
Answer: -29.69%

Question: How did the INHIBITION turn out when `Clc1ccc(OCCCN2CCOC(Cn3cncn3)C2)cc1` (centres undefined) was run?
Answer: 9.17%
